# Results: PubChem BioAssay AID1159506 (National Center for Advancing Translational Sciences (NCATS), 2015)
# In all, about 59,000 sequences were measured (the read-out: median about -0.00055, lowest 2% from about -2 on). Shown is part of a subset that was picked to be rich in the lowest values.
# Test: Identification of proteins required for the processing of the EWS-FLI1 nascent transcript;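 also: robust z of luciferase light less the median z of siRNAs with the same seed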
# Conditions: TC32 Ewing sarcoma NR0B1-luc vs CMV-luc (EWS-FLI1 target promoter against control promoter), 48 h; screened at 20 nM (by protocol)
# Procedure, shortened: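 Parallel TC32-NR0B1-luc and TC32-CMV-luc reverse transfections with 20 nM siRNA in RPMI-1640/10% FBS, luciferase measured 48 h later. Seed-adjusted z-scores from normalized, z-score-MAD transformed data; AllStars negative and siGL4 controls on each plate.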
row,Sequence,seed-corrected z-score
1,UUCUUUAACUUUAUGCUCC against RAI2,0.273
2,UAUUAUUGAUGCGACAUCC against CNGB3,0.631
3,UGCUUUGCAAUGAUCUCUC against HNRNPM,-2.32
4,AUAUGUAUCAGAACUGGGA against SAE1,-0.67
5,UUCCUUCCUACUCAGGGUC against S100A5,-2.25
6,UAAGGCUUUAGUGAGCUCU against FXN,0.805
7,UAUUAGUCCCGGACGAAUG against SCAF8,-0.115
8,UAUAGGAGCUCUAGGAUCU against CSTF2T,-0.439
9,AUCUUGGUAACAAACUUGG against TRPV4,-3.43
10,UGAUGAGCGACUCUCCUGG against C9orf142,-0.422
11,UACGUUUGCUUUGCGCUCG against NR0B1,-0.672
12,UCUAGAUACUUAAUGGUGC against LAMP2,0.192
13,UAAAUGACAUGCAGGAUUG against C17orf102,-0.0252
14,UUGUCUUCCUCCAUUGUCG against TSGA10IP,-0.628
15,UCUUGUCCAAGACUCCUUC against SMTN,-0.516
16,UUGGUGACUGUGCGCAUCC against TACR2,-0.41
17,UGUCUUUGUAGGCAGCUGG against CLDN14,-2.18
18,UAGGUUACGUGUCCAGAGG against NR2F6,-0.85
19,UUAUCACCCAUAGGAGCCU against LOC400965,0.18

row,Sequence,seed-corrected z-score
1,UUGACUAUAAGUAAGUCUC against STXBP5,-2.91
2,UUGGAUUGGCGCUAUGUUC against ANKRD20A18P,-0.888
3,UGUUAGCUCAGUCACGUAG against GBP7,0.141
4,UUCUGAGCAGGUUCUACUG against SGOL1,-2.98
5,UAUUCAGCAUUCUCUAUCU against DDAH2,-0.379
6,AUCGUGCAAGGUGUUCUCC against BFSP2,0.341
7,AAACUUAUAGAACUCACUG against CCDC148,-0.143
8,AAUCUAACUGCAUUCGUUG against RSBN1L,0.409
9,UAAAGGUUGAGAAACUUGA against PRPF38A,-2.42
10,UCCAUAAUCUGUUUCGCUG against INTS4,-1.43
11,UCUCCUAUAGGACCUGUGC against MGAM,-0.17
12,UUCAUAACUCUGUUGUGCC against FNBP1L,0.0737
13,UCUGGUUAUCAGAAAACCC against PCNP,0.114
14,UGAGUACCGUGAUAAAUGC against TAS1R2,0.56
15,UAUGACAUCGGAGACCUUC against MEN1,0.259
16,AUAUUGUUUAGCUCCACGG against MASP1,0.285
17,UAGCCAUUCUCGCUCAUGC against AZU1,0.88
18,AAAGUUCUCAGGGUAGUGG against TOP3B,-0.163
